The values below come from ChEMBL document CHEMBL4649991.

In experiment [1] the target is Bromodomain-containing protein 4 (Homo sapiens) (UniProt O60885). The note with it: Compound concentration 10.0 uM, Protein concentration 2.0 uM.
For experiment [2], the target named is T1, Transcription intermediary factor 1-alpha (Homo sapiens) (UniProt O15164).
T1 sequence (whole entry): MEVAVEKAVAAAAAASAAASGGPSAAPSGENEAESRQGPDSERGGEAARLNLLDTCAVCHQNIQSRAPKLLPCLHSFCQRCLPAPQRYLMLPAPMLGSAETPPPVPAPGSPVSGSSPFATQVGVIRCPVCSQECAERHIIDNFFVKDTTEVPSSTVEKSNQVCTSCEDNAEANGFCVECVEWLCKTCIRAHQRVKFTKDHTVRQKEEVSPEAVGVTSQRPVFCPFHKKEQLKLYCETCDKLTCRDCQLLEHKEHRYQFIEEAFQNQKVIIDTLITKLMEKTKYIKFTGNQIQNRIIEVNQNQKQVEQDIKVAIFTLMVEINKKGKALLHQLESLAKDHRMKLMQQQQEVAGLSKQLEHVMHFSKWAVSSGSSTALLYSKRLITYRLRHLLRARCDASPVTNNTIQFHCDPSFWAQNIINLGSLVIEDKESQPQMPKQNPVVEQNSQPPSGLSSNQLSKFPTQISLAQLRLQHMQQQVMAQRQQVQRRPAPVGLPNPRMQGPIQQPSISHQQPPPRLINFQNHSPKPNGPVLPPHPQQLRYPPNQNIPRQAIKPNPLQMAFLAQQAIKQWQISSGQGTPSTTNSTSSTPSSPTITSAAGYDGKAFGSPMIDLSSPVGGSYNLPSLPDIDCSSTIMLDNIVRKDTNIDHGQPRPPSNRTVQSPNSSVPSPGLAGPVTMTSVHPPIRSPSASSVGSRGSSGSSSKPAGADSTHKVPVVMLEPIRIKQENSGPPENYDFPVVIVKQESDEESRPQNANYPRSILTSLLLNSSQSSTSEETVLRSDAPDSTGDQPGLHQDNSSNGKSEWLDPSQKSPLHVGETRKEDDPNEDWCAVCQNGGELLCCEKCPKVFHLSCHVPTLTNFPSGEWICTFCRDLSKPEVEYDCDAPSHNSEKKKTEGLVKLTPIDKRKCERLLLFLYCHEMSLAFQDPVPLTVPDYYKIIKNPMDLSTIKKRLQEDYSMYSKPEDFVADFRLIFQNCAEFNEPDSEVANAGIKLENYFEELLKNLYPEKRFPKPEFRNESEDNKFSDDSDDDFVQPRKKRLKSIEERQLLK
Particulars: Compound concentration 10.0 uM, Protein concentration 2.0 uM.

“And” between values parts separate entries of the source, which are not always exact repeats. Equal entries are not always repeated.

On to `Cc1cc(=O)n(C)c2cc(N3C(=O)CC[C@@H](NS(=O)(=O)CC(C)C)[C@@H]3c3ccc(Cl)cc3)ccc12`, for which the ΔTm in experiment [1] is -0.29 °C and 0.14 °C; in experiment [2], 0.23 °C.
